In PubChem BioAssay one finds composite z-score and z-score data, which are given here for 7 compounds.

Active and inactive are the calls of the source.

Test [1] has as its system Plasmodium falciparum Sir2 (PF13_0152, Sir2A). As to the kind of experiment: pfSir2 binders on small-molecule microarrays, primary screen, biochemical, small-molecule microarray, 635 nm fluorescence (AID 1098).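 Also: score merges spot fluorescence intensity with its signal-to-noise ratio.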 Conditions: small-molecule microarray binding, fluorescence 635 nm; higher = more signal.
The nature of test [2]: small-molecule microarray binders of probe aDKK1, primary screen, biochemical, biotinylated probe, 635/667 nm fluorescence (AID 1099).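 Also: score merges 667nm spot fluorescence with signal to noise across triplicate slides.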 Conditions: higher = more signal.
Test [3] in a line: small-molecule microarray binders of probe aCHRDL2, primary screen, biochemical, biotinylated probe, 635/667 nm fluorescence (AID 1100). The conditions noted are these: higher = more signal.
Test [4] in a line: splicing luciferase reporter signal modulators, primary screen, spliceosome inhibition project, cell-based, HEK293, splice +/- reporter (AID 1101).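 Also: HEK293 cells carrying a splicing-competent luciferase reporter gene; test concentration not given here.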 The conditions noted are these: luminescence, 24 h, higher = more signal, called active from +8 up or from −8 down.
Test [5] addresses Fibroblast growth factor 10 (Homo sapiens) (UniProt O15520). The test is described as follows: FGF10 binders on small-molecule microarrays, primary screen, biochemical, small-molecule microarray, 635 nm fluorescence (AID 1102). The conditions noted are these: FGF10 binding, fluorescence 635 nm, higher = more signal.
Test [6] has as its system glycogen synthase kinase-3 (GSK3A per assay name; protocol says GSK3B). As to the kind of experiment: GSK3 binders on small-molecule microarrays, primary screen, biochemical, small-molecule microarray, 635 nm fluorescence, GSK3A (AID 1103). Also: the record names both GSK3A and GSK3B. Conditions: small-molecule microarray binding, fluorescence 635 nm; higher = more signal.
The target of test [7] is Epidermal growth factor receptor (Homo sapiens) (UniProt P00533). As to the kind of experiment: EGFR binders on small-molecule microarrays, primary screen, biochemical, small-molecule microarray, 635 nm fluorescence (AID 1104).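 Also: score merges 667 nm emission intensity with spot signal to noise over triplicate slides.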 The conditions noted are these: EGFR binding, higher = more signal.
The target in test [8] is Follistatin-related protein 3 (Homo sapiens) (UniProt O95633). The test is described as follows: FSTL3 binders on small-molecule microarrays, primary screen, biochemical, small-molecule microarray, 635 nm fluorescence (AID 1105).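 Also: score merges emission near 667 nm and signal to noise per printed spot across three slides.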 Conditions: FSTL3 binding, higher = more signal.
In test [9] the target is Dickkopf-related protein 1 (Homo sapiens) (UniProt O94907). As to the kind of experiment: DKK1 binders on small-molecule microarrays, primary screen, biochemical, small-molecule microarray, 635 nm fluorescence scan (AID 1106).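 Also: score merges emission near 667 nm with signal to noise over three replicate slides.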 The conditions noted are these: DKK1 binding, higher = more signal.
Test [10] relates to Inhibin beta A chain (activin A). As to the kind of experiment: INHBA (activin A) binders on microarrays, primary screen, biochemical, small-molecule microarray, 635 nm fluorescence scan (AID 1107).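 Also: mouse activin A protein probed at 4.33 µg/mL on printed slides; score merges bound-protein fluorescence near 667 nm with spot signal-to-noise.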 Conditions: small-molecule microarray binding, higher = more signal.
The test system of test [11] is Human papillomavirus type 1a protein E7 (residues 44-93). The test is described as follows: HPV1a E7 fragment binders on microarrays, primary screen, biochemical, small-molecule microarray, residues 44-93, 635 nm fluorescence (AID 1108).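 Also: E7 fragment applied at 1 µg/mL in TBST for 1 h at 4 C; score combines spot fluorescence with its signal to noise ratio.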 Conditions: small-molecule microarray binding, fluorescence 635 nm; higher = more signal.
The nature of test [12]: modulators of HCV replicon luciferase signal, primary screen, HCV replication inhibitor project, Huh7 cells, luciferase reporter (AID 1109).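 Also: huh7 hepatoma cells harbouring a luciferase neomycin HCV replicon reporter; luciferase luminescence as measure of HCV replicon replication; test concentration not given here.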 The conditions noted are these: 48 h, higher = more signal. (Replicon systems follow genome replication, usually without infectious particles.)
In test [13] the target is Left-right determination factor 2 (Homo sapiens) (UniProt O00292). As to the kind of experiment: LEFTY2 binders on small-molecule microarrays, primary screen, biochemical, small-molecule microarray, 635 nm fluorescence scan (AID 1110). The conditions noted are these: LEFTY2 binding, higher = more signal.
For test [14], the target named is Calmodulin-1 (Homo sapiens) (UniProt P0DP23). The test is described as follows: CALM1 binders on microarrays, EGTA buffer, profiling panel, biochemical, small-molecule microarray, Cy5-labelled CALM1 (AID 1111).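 Also: labelled calmodulin applied in Tris saline Tween buffer holding calcium plus EGTA and DTT.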 Conditions: Cy5-CALM1 binding fluorescence, higher = more signal.
The target is the same in test [15]. As to the kind of experiment: calcium-bound CALM1 binders on microarrays, profiling panel, artefact control for SMM control-protein annotation, biochemical, small-molecule microarray, Cy5-labelled CALM1, plus calcium (AID 1112).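 Also: score merges spot fluorescence with signal to noise from triplicate slides.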 The conditions noted are these: Cy5-CALM1 binding fluorescence, higher = more signal.
Test [16] is described as follows: small-molecule microarray binders of probe aWnt5a, primary screen, biochemical, biotinylated probe, 635/667 nm fluorescence (AID 1113).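 Also: score merges 667 nm fluorescence intensity with signal-to-noise per printed feature.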 Conditions: higher = more signal.
Test [17] in a line: small-molecule microarray binders of probe aShh, primary screen, biochemical, biotinylated probe, 635/667 nm fluorescence (AID 1114).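 Also: probe is biotin-labelled aShh protein from a stem cell growth factor screen; measures binding of labelled protein to compounds printed on the slide; score merges feature fluorescence at 667 nm with signal-to-noise.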 The conditions noted are these: higher = more signal.
The nature of test [18]: small-molecule microarray binders of probe aNog, primary screen, biochemical, biotinylated probe, 635/667 nm fluorescence (AID 1115).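 Also: probe is biotinylated aNog protein used at 0.15 µg/mL for 1 h at 4 C; z-score combines 667 nm fluorescence of each spot with its signal to noise.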 Conditions: higher = more signal.
Test [19] deals with Torsin-1A-interacting protein 1 (Homo sapiens) (UniProt Q5JTV8). The test is described as follows: LAP1 binders from COS7 cell lysate, primary screen, small-molecule microarray, 635/667 nm fluorescence (AID 1116). The conditions noted are these: COS7-hLAP1 lysate binding, 635 nm fluorescence, higher = more signal.
For test [20], the target named is Alpha-bungarotoxin (Bungarus multicinctus) (UniProt P60615). The test is described as follows: alpha-bungarotoxin binders on microarray, profiling panel, artefact control for SMM control protein annotation, biochemical, small-molecule microarray, Alexa647 label, 635/667 nm fluorescence (AID 1117). The conditions noted are these: alpha-BTX-A647 binding fluorescence, higher = more signal.
Alpha-bungarotoxin (Bungarus multicinctus), sequence (P60615 whole entry, looked up): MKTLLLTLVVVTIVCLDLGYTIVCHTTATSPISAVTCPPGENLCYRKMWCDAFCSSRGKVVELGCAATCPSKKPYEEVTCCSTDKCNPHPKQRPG

Torsin-1A-interacting protein 1 (Homo sapiens), sequence (Q5JTV8 whole entry, looked up): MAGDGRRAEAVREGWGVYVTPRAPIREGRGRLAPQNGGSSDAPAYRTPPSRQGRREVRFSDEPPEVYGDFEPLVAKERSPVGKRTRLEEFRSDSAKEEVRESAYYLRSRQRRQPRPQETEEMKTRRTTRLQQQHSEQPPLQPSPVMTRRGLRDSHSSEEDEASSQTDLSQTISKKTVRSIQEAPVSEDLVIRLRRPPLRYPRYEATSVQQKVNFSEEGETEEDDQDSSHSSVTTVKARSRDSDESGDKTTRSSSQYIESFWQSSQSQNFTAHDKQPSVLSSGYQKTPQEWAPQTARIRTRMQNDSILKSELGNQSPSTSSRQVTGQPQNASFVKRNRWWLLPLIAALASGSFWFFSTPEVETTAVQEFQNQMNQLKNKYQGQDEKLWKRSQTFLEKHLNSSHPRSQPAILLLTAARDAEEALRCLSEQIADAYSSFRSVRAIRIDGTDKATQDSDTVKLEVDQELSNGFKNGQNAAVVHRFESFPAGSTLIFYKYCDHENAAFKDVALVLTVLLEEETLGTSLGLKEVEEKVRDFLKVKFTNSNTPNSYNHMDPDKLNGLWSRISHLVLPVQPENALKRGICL
Dickkopf-related protein 1 (Homo sapiens), sequence (O94907 whole entry, looked up): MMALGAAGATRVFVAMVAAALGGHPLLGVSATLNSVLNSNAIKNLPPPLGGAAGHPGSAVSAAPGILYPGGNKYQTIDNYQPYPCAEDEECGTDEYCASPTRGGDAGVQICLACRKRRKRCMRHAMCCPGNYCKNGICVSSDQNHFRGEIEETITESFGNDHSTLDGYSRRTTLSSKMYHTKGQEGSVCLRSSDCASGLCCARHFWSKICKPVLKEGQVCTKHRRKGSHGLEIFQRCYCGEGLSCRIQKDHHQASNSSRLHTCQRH
Fibroblast growth factor 10 (Homo sapiens), sequence (O15520 whole entry, looked up): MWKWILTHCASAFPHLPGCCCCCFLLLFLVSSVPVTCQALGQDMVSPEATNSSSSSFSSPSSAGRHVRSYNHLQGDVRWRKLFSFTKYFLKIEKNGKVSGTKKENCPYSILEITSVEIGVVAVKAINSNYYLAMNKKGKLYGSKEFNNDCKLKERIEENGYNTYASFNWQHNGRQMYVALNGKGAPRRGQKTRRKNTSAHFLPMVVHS
Follistatin-related protein 3 (Homo sapiens), sequence (O95633 whole entry, looked up): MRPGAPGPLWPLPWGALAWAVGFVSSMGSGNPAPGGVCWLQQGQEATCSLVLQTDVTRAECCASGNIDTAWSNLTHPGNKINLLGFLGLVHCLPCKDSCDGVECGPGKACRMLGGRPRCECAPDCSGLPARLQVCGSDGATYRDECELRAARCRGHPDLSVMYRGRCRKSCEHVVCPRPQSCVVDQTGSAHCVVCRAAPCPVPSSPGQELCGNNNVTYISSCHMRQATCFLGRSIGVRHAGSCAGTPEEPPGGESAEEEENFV
Epidermal growth factor receptor (Homo sapiens), sequence (P00533 whole entry, looked up): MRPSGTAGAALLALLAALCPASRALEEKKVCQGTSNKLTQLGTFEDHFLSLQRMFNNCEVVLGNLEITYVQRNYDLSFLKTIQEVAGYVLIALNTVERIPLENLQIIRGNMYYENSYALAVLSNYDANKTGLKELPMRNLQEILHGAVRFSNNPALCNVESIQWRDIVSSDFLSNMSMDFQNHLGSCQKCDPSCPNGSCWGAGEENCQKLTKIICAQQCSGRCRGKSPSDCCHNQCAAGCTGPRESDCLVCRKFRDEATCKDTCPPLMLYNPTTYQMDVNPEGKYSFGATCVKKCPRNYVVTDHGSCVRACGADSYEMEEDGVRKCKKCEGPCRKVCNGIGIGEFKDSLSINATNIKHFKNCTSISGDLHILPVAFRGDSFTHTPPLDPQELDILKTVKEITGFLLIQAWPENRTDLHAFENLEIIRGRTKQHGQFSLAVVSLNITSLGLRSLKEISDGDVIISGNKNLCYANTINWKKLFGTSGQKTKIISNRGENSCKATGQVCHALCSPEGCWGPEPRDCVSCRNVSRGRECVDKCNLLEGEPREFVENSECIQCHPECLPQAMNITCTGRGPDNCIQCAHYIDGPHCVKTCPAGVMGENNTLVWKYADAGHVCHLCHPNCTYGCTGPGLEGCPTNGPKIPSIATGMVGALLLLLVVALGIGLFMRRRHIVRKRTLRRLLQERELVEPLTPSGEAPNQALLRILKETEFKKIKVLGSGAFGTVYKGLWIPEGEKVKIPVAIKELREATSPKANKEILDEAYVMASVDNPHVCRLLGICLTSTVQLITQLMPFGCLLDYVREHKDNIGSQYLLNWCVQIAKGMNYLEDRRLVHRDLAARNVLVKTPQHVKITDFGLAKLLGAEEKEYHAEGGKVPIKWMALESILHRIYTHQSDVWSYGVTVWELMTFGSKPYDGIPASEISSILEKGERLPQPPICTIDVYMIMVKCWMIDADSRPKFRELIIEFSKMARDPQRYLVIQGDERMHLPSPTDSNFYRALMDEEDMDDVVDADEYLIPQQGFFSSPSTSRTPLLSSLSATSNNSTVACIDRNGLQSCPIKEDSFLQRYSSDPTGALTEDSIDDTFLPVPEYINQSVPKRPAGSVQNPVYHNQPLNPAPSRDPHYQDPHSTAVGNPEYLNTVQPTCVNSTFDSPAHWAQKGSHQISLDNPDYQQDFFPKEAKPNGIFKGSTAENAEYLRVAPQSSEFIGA
Left-right determination factor 2 (Homo sapiens), sequence (O00292 whole entry, looked up): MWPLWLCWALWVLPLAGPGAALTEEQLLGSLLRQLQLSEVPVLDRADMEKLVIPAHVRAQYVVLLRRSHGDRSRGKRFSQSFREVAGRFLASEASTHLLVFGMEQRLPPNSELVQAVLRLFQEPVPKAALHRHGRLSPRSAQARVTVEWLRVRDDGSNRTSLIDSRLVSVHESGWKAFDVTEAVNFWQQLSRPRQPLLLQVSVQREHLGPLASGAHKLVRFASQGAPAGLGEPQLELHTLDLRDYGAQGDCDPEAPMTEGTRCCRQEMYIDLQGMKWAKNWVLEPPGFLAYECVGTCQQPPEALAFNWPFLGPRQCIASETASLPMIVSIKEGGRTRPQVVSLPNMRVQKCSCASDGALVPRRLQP

In the case of `C#CCCCON=C1C[C@@H](O)[C@@H](O)[C@@H]2[C@@H]3C(=O)N([C@@H](C)c4ccccc4)C(=O)[C@@H]3CC[C@@H]12`, the composite z-score is 0.563 in test [1]; -0.292 in test [2]; 0.0951 in [3]; -0.723 in test [5]; -0.521 in [6]; 0.377 in test [7]. Moreover, the composite z-score in [8] was -0.447; in test [9] it was -0.67; in test [10], 0.718; in test [11] it was -0.31; in [13], 0.201; in test [14], -0.172. The composite z-score in [15] is -0.274; in test [16], -0.166; in [17] it was -0.0553; in [18], 0.167; in [19] it was -0.512; in [20], 0.46. For the same compound, the z-score is -0.0154 (inactive) in [4] and 1.14 in test [12].
Turning to `CCCNC(=O)OC[C@H]1O[C@H](CCON=C2C[C@@H](O)[C@@H](O)[C@@H]3[C@@H]4C(=O)N(CC)C(=O)[C@@H]4CC[C@@H]23)C=C[C@@H]1Oc1ccc(OC)cc1`, the composite z-score in test [1] was 0.874; in test [2], -0.04; in test [3] it was -0.39; in [5], 0.55; in test [6], 1.05; in test [7] it was 0.611. In addition, the composite z-score in [8] stood at 1.07; in test [9] it was 1.35; in test [10], 0.157; in test [11] it was 0.938; in test [13], 0.928; in test [14], 0.0716. Besides, the composite z-score was -0.795 in test [15]; -0.141 in test [16]; 0.531 in test [17]; 0.084 in [18]; -0.0137 in test [19]; 0.512 in test [20]. For the same compound, the z-score in test [4] is 0.264 (inactive); in [12], -1.33.
Regarding `CC(C)[C@@H](OCc1ccccc1)[C@H](C)C=NOC[C@@H](O)[C@H]1O[C@@H]2OC(C)(C)O[C@@H]2[C@H]1O`, the composite z-score in [1] was 0.635; in test [2], -0.0784; in [3] it was -0.609; in [5], 0.355; in test [6], 0.151; in test [7], 0.677. Also, the composite z-score in [8] is 0.628; in test [9] it was 0.254; in test [10], -0.519; in test [11], 0.436; in [13] it was 0.413; in test [14], 0.178. Further, the composite z-score in test [15] was -0.606; in test [16], -0.15; in [17], -0.634; in [18] it was 0.848; in test [19], 0.145; in test [20], 0.278. For the same compound, the z-score in test [4] was -0.262 (inactive); in test [12], -1.75.
Turning to `CC(C)C(=O)N[C@H]1CCCN1C(=O)C=Cc1ccccc1`, the composite z-score in test [1] is 0.0571; in test [2], -0.0477; in test [3], -0.43; in [5], 1.07; in [6] it was 0.823; in test [7], 0.43. Further, the composite z-score is 0.722 in test [8]; 0.634 in test [9]; 0.0551 in test [10]; 0.531 in [11]; 0.681 in test [13]; -0.266 in [14]. Besides, the composite z-score in [15] was -0.306; in test [16], 0.0495; in [17], 0.3; in test [18], 0.254; in test [19], 0.289; in test [20], 0.0359. Moreover, the z-score was 0.539 (inactive) in test [4] and -0.206 in [12].
Regarding `CCc1cc2c(nc1CC)CCN(CCC(C)=NOCC[C@@H]1C=C[C@H](OC(C)=O)[C@@H](COC(C)=O)O1)C2`, the composite z-score in test [1] was 1.05; in test [2] it was 0.0092; in test [3] it was 0.343; in [5], -0.0488; in test [6], 0.459; in test [7], 0.789. Moreover, the composite z-score is 0.332 in test [8]; 0.301 in test [9]; 1.29 in test [10]; 1.11 in test [11]; 0.879 in test [13]; -0.307 in [14]. Moreover, the composite z-score is -1.2 in [15]; 0.0209 in [16]; -0.167 in test [17]; -0.4 in test [18]; 1.01 in test [19]; 0.147 in test [20]. The z-score in test [4] was 0.192 (inactive); in test [12] it was -0.879.
Turning to `CCOC(=O)CCN1C(=O)[C@H]2[C@H]3[C@H](O)[C@H](O)CC(=NNC(=O)OCc4ccc(OC)cc4)[C@H]3CC[C@H]2C1=O`, the composite z-score was 0.14 in [1]; 0.127 in test [2]; 0.0124 in test [3]; -0.186 in [5]; 0.071 in test [6]; 0.459 in [7]. Besides, the composite z-score in [8] is 0.449; in test [9] it was 0.132; in [10], 0.747; in [11], 0.451; in [13] it was 0.214; in [14] it was -0.211. Besides, the composite z-score was -0.509 in test [15]; 0.0243 in [16]; 0.0121 in test [17]; 0.0236 in test [18]; -0.176 in test [19]; 0.354 in test [20]. The results for the z-score in [4] and in test [12] were -0.352 (inactive) and -2.44, respectively.
On to `CO[C@H]1C[C@@H]2C[C@H](O)CC(CC(=O)O[C@@H](C=CCC(C)C)C[C@@H]3CC[C@H](C)[C@@H](C1)O3)O2`, for which the composite z-score in [1] was 1.02; in [2] it was -0.205; in [3] it was -0.594; in test [5], 0.682; in [6] it was 1.29; in test [7], 0.595. Moreover, the composite z-score in test [8] was 0.808; in [9], 1.13; in test [10] it was 0.0531; in [11] it was 1.27; in test [13] it was 0.748; in test [14], -0.126. Moreover, the composite z-score in [15] is -0.468; in test [16], -0.0194; in [17], 0.0815; in test [18], -0.447; in test [19], 0.536; in test [20], 1.63. Further, the z-score in test [4] is -0.278 (inactive); in test [12], -0.763.
